Laboratory results taken from PubChem BioAssay (NCI).
Compounds without any hit were thinned out: in the full panel of roughly 83,000, 20% have a hit.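 A percent growth of 40 corresponds to 60% growth inhibition; 0 means no net growth; -100 means all cells died. Active threshold: below 10.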 A number with no mark means an inactive call. Activity calls are given as the source filed them.

Assays:
Test in all cases: NCI-60 one-dose screen, 48 h (100 = growth as untreated, 0 = no growth, -100 = all killed)
Settings in all cases: 10 µM unless noted
HCT-15 colon = system: HCT-15 colon
HT29 colon = system: HT29 colon
SNB-75 CNS = system: SNB-75 CNS
SNB-19 CNS = system: SNB-19 CNS
U251 CNS = system: U251 CNS
PC-3 prostate = system: PC-3 prostate
SK-MEL-5 melanoma = system: SK-MEL-5 melanoma
UACC-62 melanoma = system: UACC-62 melanoma
LOX IMVI melanoma = system: LOX IMVI melanoma
SK-MEL-28 melanoma = system: SK-MEL-28 melanoma

Structure (SMILES) | growth (HCT-15 colon) | growth (HT29 colon) | growth (SNB-75 CNS) | growth (SNB-19 CNS) | growth (U251 CNS) | growth (PC-3 prostate) | growth (SK-MEL-5 melanoma) | growth (UACC-62 melanoma) | growth (LOX IMVI melanoma) | growth (SK-MEL-28 melanoma)
COc1cc(Nc2ncccc2NC(=O)c2cn(Cc3cccc(Oc4ccccc4)c3)nn2)cc(OC)c1 | 68.7% | 88.8% | 79.9% | 79.6% | 80.2% | 66.5% | 60% | 65.5% | 75.1% | 83.3%
CCCCc1oc2ccccc2c1C(=O)c1ccc(O)cc1 | 81.6% | 103% | 62.4% | 91.1% | 85.8% | 73% | 82.6% | 69.1% | 82.7% | 116%
CCN=C1C=CC(=C(c2ccc(N(C)C)cc2)c2ccc(N(C)C)cc2)c2ccccc21 | -7.99% (active) | -18.7% (active) | -17.3% (active) | 14.8% | -3.23% (active) | -4.82% (active) | -95.5% (active) | -38% (active) | -10.8% (active) | -18.5% (active)
CCCC(O)Cn1ncc(C(=O)OCC)c1NC(=O)NCc1cccc(F)c1 (stereo not given) | 99.7% | 88.8% | 93.6% | 102% | 101% | 83.6% | 101% | 97.1% | 92.7% | 97.8%
COc1ncc2cc1NS(=O)(=O)c1cccc(c1)C(=O)NCC1=CC=C(S1)c1ncnc3c1SC2=C3C | -18.2% (active) | 4.55% (active) | -12.9% (active) | 11.5% | -10.2% (active) | -24.8% (active) | -38.2% (active) | -46.7% (active) | -32.1% (active) | -62.2% (active)
CC(C)CCSc1nc(Nc2ccccc2)c(C#N)c(-c2ccccc2)n1 | 55.3% | 50.7% | -10.1% (active) | 19.3% | 2.98% (active) | 68.8% | 95.2% | 89.9% | 25.5% | 82.1%
S=c1ssnc1-c1cccs1 | 99% | 105% | 97.1% | 96.8% | 100% | 94.3% | 57.3% | 90.7% | 92.3% | 112%
CCOC(=O)Nc1nc2ccc(SCC(C)C)cc2s1 | 25.5% | 9.7% (active) | 74.3% | 49.9% | 34.3% | 36.9% | 34.1% | 17.3% | 36.3% | 62.3%
O=C1c2cccnc2C(=O)c2c1c(C(=O)OCCCN1CCCCC1)c1ccccn21 | -55.5% (active) | -24.2% (active) | -88.7% (active) | -38.2% (active) | -31% (active) | -18.2% (active) | -96.2% (active) | -51.2% (active) | -67.2% (active) | -20.3% (active)
COc1cc(C(=O)/C=C/c2c(-c3cccs3)nc3ccccn23)cc(OC)c1OC | -7.46% (active) | -25.8% (active) | -4.3% (active) | 14.2% | 1.5% (active) | 7.19% (active) | -24.1% (active) | -33.1% (active) | -1.66% (active) | 8.11% (active)
Cc1cc(F)ccc1S(=O)(=O)Nc1cc(-c2c(O)ccc3ccccc23)c(O)c2ccccc12 | 10.7% | 52.8% | 46.2% | 37.4% | 18.6% | 15.5% | -63.6% (active) | 2.8% (active) | 16% | 29.4%
CN1CCN(CCOc2ccc(-c3cnc4c(-c5ccc(C(F)(F)F)cc5)cnn4c3)cc2)CC1 | -33.6% (active) | -15.5% (active) | 96.1% | 61.4% | 1.48% (active) | 28.3% | 64.4% | 72.4% | -89.9% (active) | 85.1%
O=C(N/N=C/c1ccc(Cl)cc1Cl)c1ccc2nc(-c3ccc(Cl)cc3)[nH]c2c1 | 4.69% (active) | 1.67% (active) | 98.4% | 4.35% (active) | -15.2% (active) | -24.9% (active) | 36.2% | 16.8% | -55.9% (active) | -9.23% (active)
O=C(Cn1nnc2ccccc21)Nc1ccc(-c2nc3ccccc3s2)cc1 | 91.5% | 101% | 106% | 103% | 89.6% | 83.3% | 74.3% | 97.1% | 84.2% | 102%
C[N+](C)(C/C=C/c1ccccc1)Cc1ccccc1 | 97.8% | 91.9% | 87.5% | 104% | 102% | 97% | 95.6% | 99.3% | 89% | 102%
CN1CCN(CCCOC(=O)c2c3c(n4ccccc24)C(=O)c2ncccc2C3=O)CC1 | -39.1% (active) | -32.3% (active) | -88.7% (active) | 1.8% (active) | -31.7% (active) | 17.6% | -98% (active) | -48.8% (active) | -60.9% (active) | 12.5%
COc1ccc(Cc2cnc(NC(=O)c3sc4ccccc4c3Cl)s2)cc1 | 15.9% | 8.15% (active) | 9.6% (active) | 50.7% | 20.8% | 31.5% | 27.8% | 35.7% | 45.9% | 62.1%
COc1ccc2c(c1)c(-c1nonc1-c1cn(C)c3ccc(OC)cc13)cn2C | 25.4% | 13.1% | 24% | 36.8% | 33.7% | 50.1% | 38% | 26.3% | 39.7% | 60.8%
COc1cc2c(c(OC)c1OC)C(=O)CC(c1cccc(NC(=O)c3ccccc3Br)c1)O2 (stereo not given) | 88.6% | 97.1% | 93.3% | 95.5% | 91.5% | 77.9% | 86.1% | 72.2% | 93.4% | 111%
COc1ccc(C/C(C)=C(/c2ccc(OCCN3CCCCCC3)cc2)c2ccc(OC(=O)NCc3ccccc3)cc2)cc1 | 60.6% | 13.4% | 90.7% | 87.4% | 71.8% | 71.8% | 91.2% | 88.8% | 52.3% | 98.3%
C=C1C(=O)O[C@H]2[C@H]1CC/C(CNC(=O)c1cc3ccccc3[nH]1)=C\CC[C@@]1(C)O[C@@H]21 | -78.9% (active) | -59.7% (active) | 48.4% | 22.4% | -16.8% (active) | -48.5% (active) | -87.6% (active) | -74.9% (active) | -78.8% (active) | -57.6% (active)
C=C(CN1CC=CCC1)[C@@H]1CC[C@]2(CO)CC[C@]3(C)[C@H](CC[C@@H]4[C@@]5(C)CC[C@H](O)C(C)(C)[C@@H]5CC[C@]43C)[C@@H]12 | 92.2% | 55.3% | 108% | 99.8% | 88.3% | 77.5% | 96.2% | 98% | 99.8% | 101%
CN1CCN(CCCOc2ccc3ncnc(Nc4ccc(Oc5cccc(F)c5)c(Cl)c4)c3c2)CC1 | -3.99% (active) | -25.1% (active) | 52.1% | 34.8% | 8.27% (active) | 8.64% (active) | -96.3% (active) | -31.8% (active) | -91.6% (active) | -85.9% (active)
CC[C@H](Nc1nc(N)nc(C)c1C#N)c1nc2cccc(NCCCCCC(=O)NO)c2c(=O)n1-c1ccccc1 | 78.7% | 79.2% | 5.55% (active) | 71% | 61.3% | 45.1% | 49.7% | 15.7% | 66.5% | 45.8%
CCCCCCCCn1ccc2cc(NC(=O)Cn3cc(CN4CCC(C)CC4)nn3)ccc21 | -32.2% (active) | -66.9% (active) | 79.1% | -34.8% (active) | -57.6% (active) | 43% | -23% (active) | -77.8% (active) | -85.3% (active) | -86.9% (active)
Cn1ncc2ccc(-c3nc(-c4ccccc4)[nH]c3-c3n[nH]c(=O)n3C3CC3)cc21 | 100% | 87.1% | 81.2% | 95.9% | 100% | 77.9% | 98.8% | 100% | 97.2% | 102%
C/C(=C(\c1ccc(OCCN2CCCCCC2)cc1)c1ccc(OC(=O)Cc2ccccc2)cc1)c1ccc(Cl)cc1 | -15.5% (active) | -8.13% (active) | 39.7% | 63.1% | 8.22% (active) | 41.9% | 40.1% | -5.48% (active) | -94.5% (active) | -27.3% (active)
